Screens deposited in PubChem BioAssay by National Center for Advancing Translational Sciences (NCATS).
Shown are actives, neighbours in structure and some others; about 4.6% of the full set was active somewhere.
D1 antag = Antagonist of Human D 1 Dopamine Receptor: qHTS; D(1A) dopamine receptor (Homo sapiens), P21728; HEK293 TREx D1 cells, calcium flux, dopamine EC80; active compounds read low; activity change, negative = inhibition, % at 10 µM; 360,000 tested, 3.2% active; AID 504652, 2011; in the data active = activity change below about -30%
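Using tetracycline-induced force-coupled D1 Hek293 cells and a calcium dye, signals were followed for 180 s after compound, then for 180 s after EC80 dopamine, to detect inhibitors.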
D1 ag = Allosteric Agonists of the Human D1 Dopamine Receptor: qHTS; D(1A) dopamine receptor (Homo sapiens), P21728; HEK293 T-REx D1 cells, calcium flux, agonist mode; activation, % at 2 µM; 360,000 tested, 1% active; AID 504660, 2011
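Inducible HEK293 T-REx D1 cells, force-coupled to calcium signalling, were plated at 4000 cells/well with tetracycline and held overnight at 30 C. After no-wash calcium dye loading, compound-evoked calcium rise over 180 s flagged agonists.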
D1 potentiator = Potentiators of Human D1 Dopamine Receptor: qHTS. D(1A) dopamine receptor (Homo sapiens), P21728. HEK293 TREx D1 cells, calcium flux, dopamine EC20 potentiation. potentiation, % at 10 µM. 360,000 tested, 0.036% active; in the data active = potentiation above about 30%
TRHR ag = qHTS for Small Molecule Agonists and Allosteric Enhancers of Human TRH Receptor: Primary Screen for Agonists; TRHR cells, calcium flux fluo-8, FDSS agonist mode; 360,000 tested, 0.18% active; Thyrotropin-releasing hormone receptor (Homo sapiens), P34981; activation, % at 2 µM; AID 493084, 2011
Target sequence (P34981 whole entry, looked up): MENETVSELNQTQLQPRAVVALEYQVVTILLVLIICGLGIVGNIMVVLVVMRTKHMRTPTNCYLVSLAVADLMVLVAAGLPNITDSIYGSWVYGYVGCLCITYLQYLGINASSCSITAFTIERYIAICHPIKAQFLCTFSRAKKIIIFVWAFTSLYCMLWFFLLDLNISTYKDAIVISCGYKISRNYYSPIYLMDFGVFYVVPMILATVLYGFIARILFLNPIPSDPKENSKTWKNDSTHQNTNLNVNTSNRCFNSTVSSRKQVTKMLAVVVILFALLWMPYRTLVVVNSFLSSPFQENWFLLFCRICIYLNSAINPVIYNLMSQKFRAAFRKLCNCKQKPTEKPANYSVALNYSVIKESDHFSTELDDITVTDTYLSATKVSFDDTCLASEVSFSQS
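Steps: seed TRHR cells overnight; add fluo-8 no-wash Ca dye, RT 30 min–1.5 h; record 10 s baseline; pin-transfer compounds; monitor fluorescence 1 cycle/s for the agonist window. Calcium increases flag candidate agonists.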
TRHR enhancer = qHTS for Small Molecule Agonists and Allosteric Enhancers of Human TRH Receptor: Primary Screen for Enhancers | Thyrotropin-releasing hormone receptor (Homo sapiens), P34981 | TRHR cells, fluo-8 calcium fluorescence, EC20 TRH enhancement | enhancement, % at 2 µM | 360,000 tested, 0.66% active | AID 493056, 2011; in the data active = enhancement above about 30%
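Enhancer read-out: after compound pinning and an initial kinetic agonist-mode read, an EC20 of TRH (10 nM final) was injected and fluo-8 calcium signal (Ex 480/Em 530) followed at 1 s/cycle for 100 cycles in TRHR-expressing cells.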
Hits are given with their value; i = inactive; nt = not tested or not shown; ! = repeats disagree. Cut-off read from the data, not from the text of the source, unless noted: active = activation above about 30%; inactive = the rest.

SMILES	D1 antag	D1 ag	D1 potentiator	TRHR ag	TRHR enhancer
CCOC(=O)c1c(C)sc(-c2c(-c3ccc4c(c3)OCCO4)[nH]c3c2c(=O)n(C)c(=O)n3C)c1O	i	i	i	i	i
O=C(NCC1(N2CCCCC2)CCCCC1)c1cccc(S(=O)(=O)Nc2ccc(F)cc2)c1	-37.6	i	i	i	i
COc1cccc2c1Oc1ncccc1N(C(=O)CCC(=O)NCc1ccc(OC(C)C)cc1)C2	i	i	i	i	i
CCOC(=O)CSc1nnc(CNC(=O)c2ccc(S(=O)(=O)N3CCOCC3)cc2)n1C	i	i	i	i	i
COC(=O)C1=C(C)N(Cc2ccccc2)C(=NCCc2c[nH]c3ccccc23)N[C@H]1c1cccc(C(F)(F)F)c1	i	i	i	i	i
CCOc1ccc(C2CC(=O)Nc3c2c(=O)[nH]c2ncnn32)cc1 (configuration not stated)	i	i	i	i	i
CCCc1sc(N)nc1-c1ccc(C)cc1	-60	i	i	i	i
O=C(COC(=O)CNC(=O)c1ccc(Cl)cc1Cl)Nc1cccc(S(=O)(=O)N2CCCC2)c1	-31.8	i	i	i	i
COc1ccc(COCC(O)CN2CCN(S(=O)(=O)c3ccc(C(C)C)cc3)CC2)cc1 (configuration not stated)	-30	i	i	i	i
COc1ccc(Nc2c(-c3ccc(OC)cc3)nc3cnccn23)cc1	i	i	i	i	34.2
N#Cc1ccc(OCC(=O)OCC(=O)NCCC2=CCCCC2)cc1	i	i	i	i	i
COc1ccccc1Nc1c2ccccc2nc2ccccc12	-52.4	i	i	i	i
O=C(COC(=O)c1ccco1)Nc1nc2ccc([N+](=O)[O-])cc2s1	-52	i	i	i	i
COc1cc(/C=C(/C#N)c2nc(-c3cc4ccccc4oc3=O)cs2)ccc1O	i	i	i	i	i
O=C(C1=NN(c2ccccc2)C2C(=O)N(c3ccccc3Cl)C(=O)C12)c1ccccc1 (configuration not stated)	i	193	i	58	i
CCCSc1nnc2[nH]c(=O)cc(C)n12	nt	i	i	i	i
CCN(CC(=O)NCc1ccc(F)cc1)C(=O)/C=C/c1cccs1	i	i	i	i	38
O=S(=O)(c1ccc2c(c1)OCCO2)N1CCN(S(=O)(=O)c2cccs2)CC1	i	i	i	i	i
CCCC(=O)N(c1ccc2oc(C)c(C(C)=O)c2c1)S(=O)(=O)c1ccc(C)cc1	i	i	i	i	i
Cc1ccc(C(=O)NCCCNC(=O)c2ccccn2)cc1	i	i	i	i	i
CCC(=O)N1CCc2cc(CNC(=O)c3ccc(OC)cc3)ccc21	i	i	i	i	i
Cc1ccc(-n2c(=O)[nH]c3cc(C(=O)NCc4ccccc4)ccc3c2=O)cc1	-77	i	i	i	i
Cc1cn2c(=O)c(S(=O)(=O)NC(C)c3ccccc3)c(C)nc2s1 (configuration not stated)	i	i	i	i	i
CCOC(=O)c1cc(S(=O)(=O)NCc2ccc(F)cc2)[nH]n1	i	i	i	i	i
CCCCCSc1nc2sc3c(c2c(=O)n1-c1ccccc1)CCN(C(C)=O)C3	i	i	i	i	i
SMILES	D1 antag	D1 ag	D1 potentiator	TRHR ag	TRHR enhancer
COc1ccc(Br)cc1CN1CCCC(C(=O)N2CCCCCC2)C1 (configuration not stated)	-34	i	i	i	i
N#Cc1c(NC(=O)Cn2cnc3ccccc3c2=O)oc(-c2ccccc2)c1-c1ccccc1	-54.9	i	i	i	i
N#C/C(=C\N1CCN(Cc2ccc3c(c2)OCO3)CC1)c1nc2ccccc2s1	i	i	i	i	i
Cc1ccc(NC(=O)CSc2nc3n[nH]c(C)c3c(=N)n2-c2cccc(C)c2)cc1	i	i	i	i	i
CCOC(=O)C1(Cc2cccc(OC)c2)CCN(Cc2ccc3c(c2)OCCO3)CC1	i	i	i	i	i
CC1CCc2nc(NC(=O)CN3CCOCC3)sc2C1 (configuration not stated)	-34	i	i	i	i
O=C(CN1CCN(C(=O)c2cccc(S(=O)(=O)N3CCCC3)c2)CC1)Nc1cccc(F)c1	-33	i	i	i	i
Cc1ccc(NC(=O)COC(=O)C2CCC2)cc1S(=O)(=O)N1CCCCC1	-32	i	i	i	i
O=C(c1cnc(N2CCCCC2)c2ccccc12)N1CCN(c2ccc(F)cc2)CC1	i	i	i	i	i
CC(C)N(Cc1nc(-c2ccccc2)no1)C(=O)CCCN1C(=O)c2ccccc2C1=O	-49	i	i	i	i
COc1cc(C(=O)N2CCNC(=O)C2CC(=O)Nc2ccc(C)c(C)c2)cc(OC)c1OC (configuration not stated)	i	i	i	i	i
C#CC[N+]1(CC#Cc2ccccc2)CCCC1	-52	i	i	i	i
Cc1ccc2c(c1)cc1c(=O)n(Cc3ccccc3Cl)nc(C)n12	i	i	i	i	i
COC(=O)C(Sc1nc(C)cc(C)c1C#N)c1ccccc1 (configuration not stated)	-32	i	i	i	i
COc1cc2c(cc1Cl)/C(=C\CCN(C)C)c1ccccc1S2	-41	i	i	i	i
Oc1ccc(Cl)cc1CNCc1ccc(F)cc1	i	60.5	i	i	i
CCc1cc2c(=O)c(-c3nc4ccccc4n3C)coc2c(CN2CCCCC2C)c1O (configuration not stated)	i	i	i	i	i
Cc1ccc(-c2nc(CNC(=O)Nc3ccccc3)c(C)o2)cc1	i	i	i	i	i
COc1ccc(C)cc1NC(c1nnc(-c2ccccc2)o1)c1ccc(F)cc1Cl (configuration not stated)	i	i	i	i	i
COc1cnc(-c2ccccn2)nc1Sc1ccccc1Cl	i	32.3	i	i	i
COc1cc(OC)cc(C(=O)Nc2ccc3oc(-c4ccc(Cl)cc4)nc3c2)c1	i	i	i	i	i
Clc1nc(-c2ccccn2)nc2scc(-c3ccccc3)c12	i	i	i	i	40
O=C(N/N=C/c1cc([N+](=O)[O-])cc(Br)c1O)C12CC3CCC(CC(C3)C1)C2	-32	122	i	i	i
CCOC(=O)/C=C/C(=O)Nc1ccc(Oc2ccccc2)cc1	-35.6	i	i	i	i
Cc1ccc(S(=O)(=O)c2nc(-c3cccs3)oc2SC(C)c2ccccc2)cc1 (configuration not stated)	i	i	i	i	i
SMILES	D1 antag	D1 ag	D1 potentiator	TRHR ag	TRHR enhancer
COc1ccc(/C=C(\NC(=O)c2ccc(OC)cc2)C(=O)NC(CCSC)C(=O)O)cc1 (configuration not stated)	i	i	i	i	i
O=C(CCC(=O)Nc1ccccc1Cl)NNC(=S)Nc1ccccc1C(F)(F)F	i	i	i	i	i
CC(=O)c1ccc(OCCCC(=O)N2CCN(S(=O)(=O)c3ccc(C)cc3C)CC2)cc1	-30.6	i	i	i	i
CCOc1ccc(CNC(=O)Cn2nc(C)c3c(C)n(-c4ccc(C)cc4)nc3c2=O)cc1	-50!	i	i	i	i
COc1ccc(C2C(C(=O)N3CCN(c4ccccc4F)CC3)c3ccccc3C(=O)N2C)cc1 (configuration not stated)	-83	i	i	i	i
Cc1ccc(C(=O)OCCOc2cccc(Cl)c2)cc1S(=O)(=O)N1CCOCC1	i	31	i	i	i
